Screening results deposited in PubChem by ICCB-Longwood Screening Facility, Harvard Medical School.
Shown is part of a subset that was picked to be rich in hits.
Anaer choline gr: choline-fed anaerobic bacterial growth inhibition; AID 1963822; calls only; hit rate 0.2% among 55,000; Gram-negative bacterium anaerobic choline minimal medium, absorbance growth; hits give low values; call rule not given here
Starred values were filed as active, the others as inactive; i = inactive; + = active, no number.

SMILES	Anaer choline gr
CN1C2CCC1CC(OC(c1ccccc1)c1ccc(Cl)cc1)C2 (configuration not stated)	+
COc1cccc(CNC(=O)N2CCC3(C2)C(=O)N(C)c2ccc(OC)cc23)c1 (configuration not stated)	i
CCCCCCCCCCCCCCCC(=O)OC[C@H](COP(=O)([O-])OCC[N+](C)(C)C)OC(C)=O	i
CCCCCCCCCCCCCCCCOC[C@@H](COP(=O)([O-])OCC[N+](C)(C)C)OC(C)=O	+
Cc1cccc(OCC(=O)N2CCN(Cc3cc(=O)n4nc(-c5ccccc5)sc4n3)CC2)c1	i
CN1C2CCC1CC(OC(c1ccccc1)c1ccccc1N)C2 (configuration not stated)	i
Cc1ccccc1OCC(=O)N1CCN(Cc2cc(=O)n3nc(-c4ccccc4)sc3n2)CC1	i
O=C(Oc1ccc([N+](=O)[O-])cc1)N1CCC(C(O)(c2ccc3c(c2)OCO3)c2ccc3c(c2)OCO3)CC1	i
O=C(Cc1ccc(F)cc1)N1CCN(Cc2noc(-c3ccccc3)n2)CC1	i
O=[N+]([O-])/C=C/c1ccc2c(c1)OCO2	i
